Reference: the supplement of paper PMC10681739

Each sequence was assayed against T1, ETS1 (UniProt P14921) (assay: ETS1 binding intensity (PBM fluorescence), ETS1 alone (arbitrary fluorescence units); higher = stronger binding). Conditions: ETS1 concentration 1 nM; RUNX1 concentration 0 nM.
T1 sequence: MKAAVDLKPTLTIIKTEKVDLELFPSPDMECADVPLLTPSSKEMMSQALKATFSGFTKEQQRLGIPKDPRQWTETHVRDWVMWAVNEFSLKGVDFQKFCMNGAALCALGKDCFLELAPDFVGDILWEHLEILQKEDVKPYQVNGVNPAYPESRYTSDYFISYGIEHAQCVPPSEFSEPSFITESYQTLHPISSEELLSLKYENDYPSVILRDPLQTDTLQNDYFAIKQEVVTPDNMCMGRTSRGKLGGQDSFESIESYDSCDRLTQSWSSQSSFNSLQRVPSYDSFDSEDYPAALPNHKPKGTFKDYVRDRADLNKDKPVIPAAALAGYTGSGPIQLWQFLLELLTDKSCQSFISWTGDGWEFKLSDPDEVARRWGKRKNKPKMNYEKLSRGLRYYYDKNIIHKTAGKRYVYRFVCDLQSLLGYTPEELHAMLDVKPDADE
Description: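 Cooperative genomic-context PBM: 36-bp genomic probes with neighbouring ETS1 and RUNX1 sites, double-stranded on Agilent 4x180k arrays. Full-length recombinant human ETS1 (1 nM) was incubated alone or with RUNX1 (25 nM) and detected with anti-ETS1 antibody plus Alexa488 secondary. Value is the median fluorescence intensity over 4 replicate spots; the ETS1+RUNX1 data were normalised to the ETS1-only data using probes without RUNX1 sites. The 36-bp variable region sits on the array probe with constant linker/primer flanks that are not printed.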

| Sequence | ETS1 binding intensity |
| --- | --- |
| TGATAAAACACAGGATGTGGTAAGGGAGCTGGCCAA | 3350 |
| TGTGCTGACTACAGGATGCTGTGGTTAGTCAGGTTG | 1690 |
| GTTGTGCTCTTTCCTGCTTCCCGCAGTTTTTTAGTT | 626 |
| TGCGAGGTTGCCAGGAAACCGCGAAGCCGAGGTCCC | 808 |
| TAAATGTTTCCTAAAAGCTCTTTCATAAACCACAGT | 390 |
| ACCCGGATGTCGTTGGGCAGGAACTGCGGTGAGGGC | 2580 |
| CTTGGCGGAAGTGGTGTGGGGGAGGTAGCCCGCAGT | 1840 |
| TAAAGAAACAGGATGACTGTGGTTTACTGCGAGCAT | 500 |
| GAGGCCCAGGATGTGGCTGGAGGCCTGTGGTGGGAC | 630 |
| TTTTCCCACTTCCTAGGTTGTGGTGGGGATTACACA | 475 |
| TGCCGTTTCCGGGTCACCCAGGCAGCTTGTGGCGGC | 528 |
| TTCTGCTACATCCTGCCCACTCCCTGTGGCTTCCAC | 1090 |
| AATCATTTCCTGCCCTAACGTTTGTGGTCTGCCTAG | 728 |
| AGCGTTGTCTTCCGGCCTCAACCACTCAGCGACCGG | 14400 |
| GATGAAAGAGGAAGTTCTCAAACCACCTTGCCAGTG | 1170 |
| GGGGACCGGAAAGGGAGGGGTGGGCCGCAGGCGCCG | 786 |
| TTTACAGGAAATTACAGGGGTTAAACCAAACCACAA | 986 |
| GAGTCTACAGCGGAAGCCACCACATGCCCCACCCCC | 4820 |
| CTGACGCATTTCCGGCCTTTGCGGTTGATCGGTCAT | 5220 |
| CTGCTAGCGGAAGCAGCCAAGCCCACAGGCTCCAGG | 942 |

| Sequence | ETS1 binding intensity |
| --- | --- |
| CAGTTTGCCCCGGATGTTGACCGCCTTGAAGTCGTA | 4170 |
| CCTTTACTTCCTTTTACTTCTAACCACAGAATTAAA | 444 |
| GGCGGAACTTGTGCGTACGCTGGAAAACCGCTGGGG | 385 |
| TGGCGCTTCCTGTCGCTACCGCTGCGGCCCAGGGCC | 819 |
| ACAGATGGTCCGGAACTTCAGAAAACCACTCATTGT | 583 |
| CTACCGGAAATGCAGCACCACGTAAAATGCGGTCGG | 3650 |
| CTGTTCTCATCCGCCCGCTCTGAGTCACCCACACCT | 465 |
| GTTTCTCTGGCCAGGAAATTGAGGTTTCTGTTAGTC | 2010 |
| AGGCGGCAGGAAATGACCCCATCCCGCAGCCTGGGC | 2480 |
| CTGTCAGGATGTTGGCTTGTGAGCCCACAATCCTCT | 413 |
| CGGCTGTTTTCCAGGATGTTGTGGTCATGGCGGTGT | 1590 |
| TTAGATGTGCCTACATCCTGACCTCAAAAACCTCTG | 561 |
| GCGTTTCCCCCTTGGGGTTATAGCAACCACCTCCTC | 479 |
| GCAGTGCAGGAAGTGCTTTGTGTGGTACAATCCCAA | 1920 |
| TGGGGCCCGGAAGCGCTGGCGCCTTGCGGCCAGAAG | 1500 |
| AACAGATCCTTCCTGGCCCCCACTAGCCACAGGTTT | 490 |
| AATGCAGCATTTCCTCTCCAGTTCACCACAGGCCCC | 590 |
| AAGTGAAGAGCTTCCGCCGGGAGACCGCGGCTGCAG | 592 |
| TGCACTCCACTTCCCCTCGCCCGCAGTGAGCAGTCA | 426 |
| GCAGGAAACGCTTTCTTAACACTATGTGGGTGAGGT | 763 |
